The source of these data is ChEMBL document CHEMBL4513216, “Probing the Open Global Health Chemical Diversity Library for Multistage-Active Starting Points for Next-Generation Antimalarials” (ACS Infect Dis, 2020).

In all, about 68,000 compounds went through this assay and about 2,700 (4%) showed an effect of 50% or more. Shown is part of a subset that was picked to be rich in strong results.

The subject of this experiment is Plasmodium berghei. As to the kind of experiment: Screen against P. berghei liver stage (PbLuc), transformed with Luciferase, at 2uM. The format is functional, HepG2. The settings on record: tested at 2 uM.
For the compound `CCCc1nn(C2CCN(C3CC3)C2=O)c(=O)o1` (stereo unspecified), the INHIBITION is -8.5%.

Regarding `COc1ccc2cc(C(=O)N3CCCC3Cn3cc(C)cn3)[nH]c2c1` (stereo unspecified), the INHIBITION was 53.98%.

In the case of `CS(=O)(=O)NC1CCN(Cc2ccc(OCc3ccccn3)cc2)CC1`, the INHIBITION was -15.64%.

For the compound `CC(NC(=O)N(C)Cc1cccc(OC(F)F)c1)c1nncn1C` (stereo unspecified), the INHIBITION is on record as 59.03%.

As for `COc1ccc(C(=O)NC2CC2)c(OC2CCN(C(C)CO)CC2)c1` (stereo unspecified), the INHIBITION worked out at -8.53%.

Consider `CNC(=O)[C@@H]1C[C@H](N)CN1S(=O)(=O)c1cc(Cl)c(Cl)s1`, for which the INHIBITION is given as 18.19%.

As to `CNC(=O)CN1CCOCC2(CN(CCC(F)(F)F)CCO2)C1` (stereo unspecified), the INHIBITION worked out at 53.46%.

For the compound `O=S(=O)(NCc1ccc(S(=O)(=O)N2CCCC2)s1)c1ccc(Cl)c(Cl)c1`, the INHIBITION is on record as -7.01%.

Regarding `Cc1cc2ncc(C(C)NCc3cccnc3)c(C)n2n1` (stereo unspecified), the INHIBITION is listed as 19.6%.

Turning to `CN(CCn1nc2ccccn2c1=O)CC(=O)NC1CC1`, the INHIBITION is on record as 16.6%.

For the compound `CC(SCC(=O)N(C)CC(=O)NC1CC1)c1ccccc1F` (stereo unspecified), the INHIBITION was found to be -16.7%.

As to `CCS(=O)(=O)CCN(CC1CCCO1)C1CCCC1` (stereo unspecified), the INHIBITION is -19.27%.

As to `CC(=O)c1cc(C(=O)NC2(c3ccc(Br)cc3)CC2)n(C)c1`, the INHIBITION is given as 63.4%.

Consider `CN1CCN(C(=O)c2cnsn2)c2ccc(F)cc21`, for which the INHIBITION amounted to 36.24%.

Turning to `CS(=O)(=O)NCC1CCCN(C(=O)Nc2ccccc2Cl)C1` (stereo unspecified), the INHIBITION is given as -7.21%.

Regarding `CCOc1cc(C(=O)N2CCCC(c3noc(CC)n3)C2)ccn1` (stereo unspecified), the INHIBITION was 43.79%.

With `CCCS(=O)(=O)N1CCN(c2ccnc(N3CCCCC3)n2)CC1`, the INHIBITION is 5.38%.

On to `COCc1cnc2n1CCN(C1CCCC1)C2C` (stereo unspecified), for which the INHIBITION came to 0.42%.

For `CCC(C(=O)NC1CCCCC1)n1cccc(OC)c1=O` (stereo unspecified), the INHIBITION is on record as -6.88%.

As to `CCn1cncc1Cn1cccc(C(F)(F)F)c1=O`, the INHIBITION amounted to 10.1%.

With `CS(=O)(=O)c1cnc(N2CCCC2)nc1C1CCN(C(=O)C2CC2)CC1`, the INHIBITION is reported as -44.33%.

As to `CCN1CC(C(=O)NCc2ccnc(-n3cccn3)c2)CC1=O` (stereo unspecified), the INHIBITION was 2.46%.

Take `COc1cccc(N2CCN(CC[C@H](O)c3ccccc3)CC2=O)c1`: the INHIBITION stood at 61.75%.

In the case of `CN(C)C(=O)N1CCN(CCn2nc3ccccn3c2=O)CC1`, the INHIBITION came out at 50.32%.

In the case of `CN(Cc1cc(C(C)(C)C)n[nH]1)Cc1c[nH]nc1-c1ccc(F)cc1`, the INHIBITION stood at 50.31%.

Turning to `CC(C)NC(=O)N1CCCC(Cn2cc(-c3ccc(F)cc3)nn2)C1` (stereo unspecified), the INHIBITION is -17.86%.

For `CC1CCC(NS(=O)(=O)CC(=O)Nc2ccc(N3CCCC3)cn2)CC1` (stereo unspecified), the INHIBITION was -3.25%.

In the case of `O=C(c1ccsc1)N1C[C@H]2CN(Cc3cccnc3)C(=O)[C@H]2C1`, the INHIBITION came out at 18.91%.

On to `CCc1n[nH]c(C2CN(Cc3nnc(C4CC4)n3C)CCO2)n1` (stereo unspecified), for which the INHIBITION was 51.32%.

As for `COCc1nc(C(=O)NS(=O)(=O)c2c(C)c(C)cc(C)c2C)cs1`, the INHIBITION is reported as 18.85%.

As to `CS(=O)(=O)NC(=O)c1cnc2c(cnn2C2CCCC2)c1`, the INHIBITION is 64.35%.

In the case of `CCC(C(=O)NC(C)(C)C)n1ccc2ncccc2c1=O` (stereo unspecified), the INHIBITION was found to be 8.09%.

Turning to `CN1CC(C(=O)NCc2ccnc(-n3cccn3)c2)CC1=O` (stereo unspecified), the INHIBITION is recorded as 67.99%.

With `CCS(=O)(=O)c1ccccc1C(=O)NCc1ccnc(N(C)C)c1`, the INHIBITION is listed as 56.67%.

`COc1ccc(CN(C)C(=O)NC(C)c2nncn2C)cc1F` (stereo unspecified): the INHIBITION was determined as -6.61%.

For the compound `Cn1cnc(S(=O)(=O)N2CC3(CCN(CC4CC4)C3)C2)c1`, the INHIBITION is 35.84%.

Turning to `CC(C)(CN)NS(=O)(=O)c1cccc(F)c1F`, the INHIBITION was found to be -6.69%.

As to `Cc1cc(-c2nnn(CCNS(C)(=O)=O)n2)ccc1F`, the INHIBITION is listed as 69.72%.

Take `Cc1ccc(NC(=O)C2CSCN2C(=O)c2cccnc2)c(C)c1` (stereo unspecified): the INHIBITION came to -0.12%.

On to `O=C(O)C1(Oc2ccc3ccccc3c2)CCN(c2ccncc2)CC1`, for which the INHIBITION is on record as 2.04%.

Take `COc1ccc(-c2cc3nn(CC(=O)NC(C)C)c(=O)n3c(C)n2)cc1`: the INHIBITION is given as 22.96%.

In the case of `CC(C)c1ncc2c(n1)CN(CC(=O)Nc1ccncc1)CC2`, the INHIBITION turned out to be -36.7%.

As to `Cc1cc(C)cc(N2CC(c3nnc(N)s3)CC2=O)c1` (stereo unspecified), the INHIBITION came out at 35.41%.

As for `CCC1=NC(SCC(=O)c2ccc(Cl)cc2)c2cc(CC)sc2N1` (stereo unspecified), the INHIBITION is recorded as -77.67%.

With `CN1CCN(C(=O)NC2CCCC2)Cc2cccnc21`, the INHIBITION amounted to 11.87%.

On to `Cc1nn(C)c(N(C)C)c1CNCc1cccc(Cn2cncn2)c1`, for which the INHIBITION is recorded as -42.39%.

For the compound `Cc1ccc(NC(=O)C2CSCN2C(=O)c2ccncc2)c(C)c1` (stereo unspecified), the INHIBITION is given as 11.95%.

As to `Cn1cc(C2CC3(CCN(C(=O)c4cccs4)CC3)NC2=O)cn1` (stereo unspecified), the INHIBITION is -16.25%.

In the case of `COCCN1CCC(c2nc3cc(C)ccc3[nH]2)CC1`, the INHIBITION turned out to be 8.33%.

As for `Nc1nc(CCC(=O)N2C[C@H](c3ccccc3)[C@@H](N)C2)cs1`, the INHIBITION is -10.1%.

As for `CC(C)CS(=O)(=O)CCNC(=O)Nc1cccc2ncccc12`, the INHIBITION worked out at -41.73%.

Turning to `CCc1cccnc1NCc1cnc(N2CCOCC2)nc1`, the INHIBITION turned out to be -20.29%.

Take `COC(=O)c1ccc(Cl)c(NS(=O)(=O)c2cn(C)cn2)c1`: the INHIBITION was -9.88%.

Turning to `Cc1nn(C)c(Cl)c1C1CCCN1Cc1nc(C2CC2)no1` (stereo unspecified), the INHIBITION came out at 51.94%.

On to `O=C(C1CCC1)N1CCC2(CC1)OCCO2`, for which the INHIBITION is recorded as 11.87%.

On to `Cn1cc(CN2CCCC(CCc3ccc(F)cc3)C2)cn1` (stereo unspecified), for which the INHIBITION is 2.3%.

Take `CCS(=O)(=O)N1CCN(C)c2ncccc2C1`: the INHIBITION is given as 4.07%.

For `Cc1nc(N2CCC(CN3CCCC3)CC2)c2cnn(C)c2n1`, the INHIBITION was 7.08%.

Consider `Cc1nnc(CSCc2ccc(OCC(F)(F)F)nc2)o1`, for which the INHIBITION is listed as 8.78%.

For `Cc1nc(C(C)Nc2nc3c(s2)c(C)nn3C)n[nH]1` (stereo unspecified), the INHIBITION is listed as 5.48%.

Regarding `CCc1nc2c(NCC3COc4cc(OC)ccc4C3)ncnc2o1` (stereo unspecified), the INHIBITION is 23.17%.

On to `O=C(NCCCO)c1cc(-c2ccc3c(c2)CCO3)n[nH]1`, for which the INHIBITION is listed as -56.16%.

For the compound `CN(C)[C@@H]1CN(C(=O)Cc2ccsc2)[C@@H]2CCCO[C@H]12`, the INHIBITION is 16.63%.

Regarding `c1ccc(CO[C@@H]2CC[C@H]3[C@H]2OCCN3Cc2ccsc2)nc1`, the INHIBITION came to 22.62%.

As for `CNC1CCN(C2CCN(c3ccc(-c4ccco4)cc3)CC2)CC1`, the INHIBITION amounted to 7.67%.

For `CCc1ccc(O)c(C(=O)N2CCCN(CC(=O)N(CC)CC)CC2)c1`, the INHIBITION was 46.3%.
